Measured values as given in the supplement of paper PMC11732987, “Enantioselective OTUD7B fragment discovery through chemoproteomics screening and high-throughput optimisation” (Communications Chemistry, 2025).

Legend:
Assay in all cases: log2 ratio of Biotin-Ahx-Ub-VS probe labelling (fragment/DMSO); higher = less target engagement (more negative = stronger competition), active = hit call of the paper (q ≤ 0.05, log2 ratio ≤ -1)
Conditions in all cases: compound concentration: 200 uM; treatment time: 3 h
[1] = target: T1, OTUD6B (UniProt Q8N6M0)
T1 sequence (whole entry): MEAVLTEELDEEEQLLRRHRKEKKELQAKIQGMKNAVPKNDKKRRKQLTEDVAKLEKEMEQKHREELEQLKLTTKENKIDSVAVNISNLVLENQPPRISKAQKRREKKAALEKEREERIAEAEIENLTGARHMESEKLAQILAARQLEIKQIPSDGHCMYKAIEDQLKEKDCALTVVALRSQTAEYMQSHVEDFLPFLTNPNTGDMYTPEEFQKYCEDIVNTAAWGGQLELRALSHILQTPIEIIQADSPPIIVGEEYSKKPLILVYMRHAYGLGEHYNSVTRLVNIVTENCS
Outline: (§1)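 In triplicate, 495 µg of HEK293T lysate per sample was incubated with fragment at 200 µM or vehicle for 3 h. Biotin-Ahx-Ub-VS was then added to 0.5 µM final for 1 h, and labelled DUBs were captured with NeutrAvidin, digested with LysC and trypsin, and measured by diaPASEF LC-MS/MS. Data are average log2 fragment/vehicle ratios by unpaired t-test from global-median-normalised Spectronaut label-free quantities, restricted to proteins with ≥2 unique peptides.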

[2] = target: T2, OTUD7B (UniProt Q6GQQ9)
T2 sequence (whole entry): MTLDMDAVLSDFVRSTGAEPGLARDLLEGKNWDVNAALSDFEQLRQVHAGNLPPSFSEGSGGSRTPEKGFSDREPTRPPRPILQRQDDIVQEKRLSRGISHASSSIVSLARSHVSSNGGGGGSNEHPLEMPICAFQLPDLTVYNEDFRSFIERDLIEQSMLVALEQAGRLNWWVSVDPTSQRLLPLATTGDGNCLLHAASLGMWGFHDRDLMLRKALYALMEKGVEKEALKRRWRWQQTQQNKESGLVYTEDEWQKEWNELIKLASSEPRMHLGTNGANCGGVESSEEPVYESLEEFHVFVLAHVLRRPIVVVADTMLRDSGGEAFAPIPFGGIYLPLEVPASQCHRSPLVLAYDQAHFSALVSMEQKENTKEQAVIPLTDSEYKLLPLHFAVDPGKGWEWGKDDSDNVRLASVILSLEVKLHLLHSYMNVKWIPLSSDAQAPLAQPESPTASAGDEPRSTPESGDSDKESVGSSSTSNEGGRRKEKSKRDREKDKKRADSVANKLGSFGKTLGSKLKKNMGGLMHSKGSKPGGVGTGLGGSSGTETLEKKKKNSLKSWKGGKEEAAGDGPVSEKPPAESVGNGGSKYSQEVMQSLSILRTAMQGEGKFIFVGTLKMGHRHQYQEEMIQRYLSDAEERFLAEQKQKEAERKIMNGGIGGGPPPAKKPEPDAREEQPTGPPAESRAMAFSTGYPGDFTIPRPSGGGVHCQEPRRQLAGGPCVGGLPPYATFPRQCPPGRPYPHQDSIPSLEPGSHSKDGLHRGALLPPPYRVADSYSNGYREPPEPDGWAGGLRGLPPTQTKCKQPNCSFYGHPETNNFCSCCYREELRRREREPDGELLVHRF
Outline: as §1

[3] = target: PRPF8 (UniProt Q6P2Q9)
Outline: as §1

[4] = target: T3, PSMD7 (UniProt P51665)
T3 sequence (whole entry): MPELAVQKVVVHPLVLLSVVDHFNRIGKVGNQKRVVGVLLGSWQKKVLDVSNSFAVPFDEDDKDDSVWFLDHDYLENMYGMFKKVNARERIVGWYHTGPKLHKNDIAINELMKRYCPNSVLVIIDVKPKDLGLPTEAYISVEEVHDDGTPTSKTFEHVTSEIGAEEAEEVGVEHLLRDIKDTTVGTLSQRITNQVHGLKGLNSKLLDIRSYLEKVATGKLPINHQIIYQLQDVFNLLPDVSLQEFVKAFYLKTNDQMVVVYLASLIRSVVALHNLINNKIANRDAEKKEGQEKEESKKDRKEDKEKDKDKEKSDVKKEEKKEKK
Outline: as §1

[5] = target: UCHL1 (UniProt P09936)
Outline: as §1

[6] = target: T4, UCHL3 (UniProt P15374)
T4 sequence (whole entry): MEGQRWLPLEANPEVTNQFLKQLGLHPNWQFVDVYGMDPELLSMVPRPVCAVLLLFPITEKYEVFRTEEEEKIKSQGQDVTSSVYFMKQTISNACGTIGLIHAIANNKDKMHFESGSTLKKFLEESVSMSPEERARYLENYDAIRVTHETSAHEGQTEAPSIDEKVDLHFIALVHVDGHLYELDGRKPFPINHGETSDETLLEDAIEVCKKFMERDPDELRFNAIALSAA
Outline: as §1

[7] = target: T5, UCHL5 (UniProt Q9Y5K5)
T5 sequence (whole entry): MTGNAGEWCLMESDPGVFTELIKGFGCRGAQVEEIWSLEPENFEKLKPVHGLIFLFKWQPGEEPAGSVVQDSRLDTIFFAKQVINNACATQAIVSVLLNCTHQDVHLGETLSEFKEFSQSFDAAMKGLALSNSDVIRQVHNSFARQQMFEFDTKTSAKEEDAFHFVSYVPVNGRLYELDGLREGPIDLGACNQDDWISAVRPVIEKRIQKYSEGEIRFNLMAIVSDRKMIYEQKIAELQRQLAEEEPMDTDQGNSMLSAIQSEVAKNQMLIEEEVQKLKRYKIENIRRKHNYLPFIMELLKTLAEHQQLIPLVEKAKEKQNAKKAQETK
Outline: as §1

[8] = target: USP10 (UniProt Q14694)
Outline: as §1

[9] = target: T6, USP15 (UniProt Q9Y4E8)
T6 sequence (whole entry): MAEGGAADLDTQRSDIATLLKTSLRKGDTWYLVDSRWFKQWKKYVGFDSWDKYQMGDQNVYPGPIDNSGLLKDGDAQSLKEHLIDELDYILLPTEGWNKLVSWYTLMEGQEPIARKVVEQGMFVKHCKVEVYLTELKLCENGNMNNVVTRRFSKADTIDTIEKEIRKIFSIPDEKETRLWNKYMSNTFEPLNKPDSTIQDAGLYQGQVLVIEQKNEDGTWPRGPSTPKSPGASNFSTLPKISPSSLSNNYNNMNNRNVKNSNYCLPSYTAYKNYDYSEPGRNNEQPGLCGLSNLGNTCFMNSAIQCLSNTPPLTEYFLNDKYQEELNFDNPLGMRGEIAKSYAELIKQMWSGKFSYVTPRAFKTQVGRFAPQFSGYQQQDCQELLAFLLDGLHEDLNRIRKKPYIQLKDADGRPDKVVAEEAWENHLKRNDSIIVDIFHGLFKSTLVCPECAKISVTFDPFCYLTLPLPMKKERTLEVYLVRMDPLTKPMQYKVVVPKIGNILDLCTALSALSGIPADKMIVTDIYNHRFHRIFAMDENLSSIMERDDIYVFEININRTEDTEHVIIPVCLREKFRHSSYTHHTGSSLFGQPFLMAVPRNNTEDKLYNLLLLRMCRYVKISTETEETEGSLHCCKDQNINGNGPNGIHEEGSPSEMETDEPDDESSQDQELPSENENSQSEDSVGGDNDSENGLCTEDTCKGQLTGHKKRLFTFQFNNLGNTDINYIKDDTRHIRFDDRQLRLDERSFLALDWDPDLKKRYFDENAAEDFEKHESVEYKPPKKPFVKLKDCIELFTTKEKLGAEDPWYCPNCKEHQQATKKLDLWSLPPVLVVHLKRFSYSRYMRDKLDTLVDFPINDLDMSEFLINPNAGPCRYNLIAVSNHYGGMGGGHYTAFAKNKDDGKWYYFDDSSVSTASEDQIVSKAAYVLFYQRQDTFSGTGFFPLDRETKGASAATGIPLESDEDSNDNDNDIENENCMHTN
Outline: as §1

[10] = target: USP16 (UniProt Q9Y5T5)
Outline: as §1

Measured: log2 ratio of Biotin-Ahx-Ub-VS probe labelling

UCHL1, sequence (P09936 whole entry, looked up): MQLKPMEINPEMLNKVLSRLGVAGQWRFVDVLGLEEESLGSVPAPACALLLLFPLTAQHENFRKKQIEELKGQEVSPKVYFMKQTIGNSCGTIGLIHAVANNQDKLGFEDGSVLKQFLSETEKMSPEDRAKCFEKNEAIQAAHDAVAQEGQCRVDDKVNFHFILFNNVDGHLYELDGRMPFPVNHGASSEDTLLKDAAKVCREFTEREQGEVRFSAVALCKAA
USP16, sequence (Q9Y5T5 whole entry, looked up): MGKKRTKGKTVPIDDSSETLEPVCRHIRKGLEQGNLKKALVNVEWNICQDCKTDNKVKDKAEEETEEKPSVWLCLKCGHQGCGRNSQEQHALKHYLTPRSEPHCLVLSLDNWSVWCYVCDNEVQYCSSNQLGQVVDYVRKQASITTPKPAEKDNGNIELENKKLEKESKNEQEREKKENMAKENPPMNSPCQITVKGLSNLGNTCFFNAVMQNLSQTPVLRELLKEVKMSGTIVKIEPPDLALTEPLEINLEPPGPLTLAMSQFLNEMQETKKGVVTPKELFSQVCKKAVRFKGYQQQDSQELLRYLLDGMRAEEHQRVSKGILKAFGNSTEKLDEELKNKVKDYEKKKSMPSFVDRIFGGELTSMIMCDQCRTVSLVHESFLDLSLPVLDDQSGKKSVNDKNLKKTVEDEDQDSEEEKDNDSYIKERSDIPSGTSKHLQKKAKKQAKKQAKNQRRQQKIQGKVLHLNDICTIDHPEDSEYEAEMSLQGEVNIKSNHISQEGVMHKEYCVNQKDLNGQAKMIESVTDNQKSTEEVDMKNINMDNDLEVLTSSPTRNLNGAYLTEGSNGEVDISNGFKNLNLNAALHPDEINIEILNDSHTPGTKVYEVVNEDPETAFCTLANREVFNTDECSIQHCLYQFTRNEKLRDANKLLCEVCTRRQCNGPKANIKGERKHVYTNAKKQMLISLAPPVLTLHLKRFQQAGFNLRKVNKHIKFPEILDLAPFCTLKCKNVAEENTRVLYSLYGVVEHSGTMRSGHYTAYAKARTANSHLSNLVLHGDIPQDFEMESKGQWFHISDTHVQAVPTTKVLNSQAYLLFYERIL
USP10, sequence (Q14694 whole entry): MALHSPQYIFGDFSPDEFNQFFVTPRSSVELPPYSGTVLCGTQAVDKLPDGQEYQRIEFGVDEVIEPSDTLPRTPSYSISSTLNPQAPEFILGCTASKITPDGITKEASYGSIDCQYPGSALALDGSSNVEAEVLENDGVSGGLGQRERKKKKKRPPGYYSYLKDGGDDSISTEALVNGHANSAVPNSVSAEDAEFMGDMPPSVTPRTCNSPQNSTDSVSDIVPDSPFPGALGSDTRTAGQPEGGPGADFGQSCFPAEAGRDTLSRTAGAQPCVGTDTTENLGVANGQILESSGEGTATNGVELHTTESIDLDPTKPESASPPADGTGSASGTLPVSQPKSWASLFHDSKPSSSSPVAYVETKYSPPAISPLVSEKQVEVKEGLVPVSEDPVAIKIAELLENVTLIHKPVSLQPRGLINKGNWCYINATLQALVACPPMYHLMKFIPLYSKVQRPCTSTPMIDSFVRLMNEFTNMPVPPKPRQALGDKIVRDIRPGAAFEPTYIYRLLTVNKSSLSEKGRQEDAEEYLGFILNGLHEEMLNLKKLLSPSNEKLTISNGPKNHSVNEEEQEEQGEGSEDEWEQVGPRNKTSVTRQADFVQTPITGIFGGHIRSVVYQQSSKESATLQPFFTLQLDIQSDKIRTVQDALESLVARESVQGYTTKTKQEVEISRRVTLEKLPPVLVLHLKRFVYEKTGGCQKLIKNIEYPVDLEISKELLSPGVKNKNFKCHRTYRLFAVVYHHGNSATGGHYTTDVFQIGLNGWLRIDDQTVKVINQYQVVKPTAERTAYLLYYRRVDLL

CC(NC(=O)CCl)c1cnn(C2CC2)c1 (stereo not given)
active: [2] -1.99 | [5] -1.3
inactive: [1] -0.174 | [3] -0.0754 | [4] -0.168 | [6] 0.329 | [7] -0.187 | [8] -0.103 | [9] -0.182 | [10] -0.19
